From PubChem BioAssay
Compounds with a hit are over-represented: about 1.4% of the library has one in this group of screens.
ugtP null kill – kills S. aureus RN4220 lacking UgtP. S. aureus RN4220 ugtP deletion, OD600 growth, 16 h. growth inhibition, % (no concentration beside the values). hit rate 0.54% among 330,000. AID 1259309; in the data active = growth inhibition above about 68%;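 note: plate controls were untreated wells for no effect and antibiotic for full effect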
PrPC TRFRET – reduces human prion protein on the cell surface; P04156; cell surface PrPC, TR-FRET read-out; inhibition, % at 13.8 µM; hit rate 0.43% among 370,000; AID 720596; in the data active = inhibition above about 24%; note: 0% = median of the test wells and 100% = reference compound wells
BJeLR lethal – BJeLR cell viability loss. BJeLR (HRASV12) viability, CellTiter-Glo ATP luminescence, 48 h. inhibition, % (no concentration beside the values). hit rate 0.17% among 300,000. AID 1554; in the data active = inhibition above about 50%
RN4220 kill – S. aureus RN4220 growth inhibition. hit rate 0.33% among 330,000. OD600, 16 h. inhibition, % (test concentration not listed); in the data active = inhibition above about 85%;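 note: plate controls were untreated cells for no effect and reference antibiotic for full effect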
VHR inh abs – DUSP3 (human) phosphatase inhibition. P51452. recombinant VHR phosphatase, pNPP absorbance. inhibition, % at 13.3 µM. hit rate 0.52% among 290,000. AID 1654; in the data active = inhibition above about 50%
3CLpro inhibitor – SARS-CoV 3CLpro protease inhibition; recombinant SARS-CoV 3CLpro, quenched FRET peptide cleavage; inhibition, % at 6 µM; hit rate 0.14% among 290,000; AID 1706; in the data active = inhibition above about 12%
PrPC TRFRET cf – cell surface PrPC inhibition, TR-FRET confirmation; shares compounds with PrPC TRFRET; cell surface PrPC level; inhibition, % at 13.8 µM; hit rate 65% among 1,500; AID 743200; in the data active = inhibition above about 25%
LD9 cytotox – counter-screen for PrPc inhibitors: cytotoxicity in LD9 cells; hit rate 29% among 1,500; inhibition, % at 13.8 µM; shares compounds with PrPC TRFRET; luminescence viability; in the data active = inhibition above about 9.5%
An asterisk follows results filed as active; x = not tested or not shown.

SMILES	ugtP null kill	PrPC TRFRET	BJeLR lethal	RN4220 kill	VHR inh abs	3CLpro inhibitor	PrPC TRFRET cf	LD9 cytotox
Cc1ccccc1CN1C(=O)CN(S(C)(=O)=O)CC1(C)C(=O)NCc1ccccc1 (centres undefined)	x	25*	x	x	x	x	0	-5
CC(C)c1oc(=O)cc2c1[C@@H](O)[C@H]1OC(=O)[C@@]3(C)CC[C@@H](O)[C@@]2(C)C13 (some centres undefined)	x	62*	-11	x	9	-3	52*	13*
CC(CN1C2=NCC(C)N2CC1Cc1ccc(O)cc1)NC(=O)CCC1CCCCC1 (centres undefined)	-4	x	x	-1	x	x	x	x
O=C(NCc1cccnc1)C(=Cc1ccc(-c2ccc(Br)cc2)o1)S(=O)(=O)c1ccccc1	7	x	x	20	x	x	x	x
CN(C)C1=NCC(Cc2ccccc2)N1CCc1ccc(F)cc1 (centres undefined)	4	x	x	2	x	x	x	x
CC1CN(C(C)CO)C(=O)c2cc(NC(=O)Nc3cccc4ccccc34)ccc2OC1CN(C)Cc1ccc(-c2ccccc2)cc1 (centres undefined)	-22	x	x	-3	x	x	x	x
CC(NC(=O)c1[nH]cnc1C(=O)Nc1ccc(Cl)cc1)c1ccccc1 (centres undefined)	-33	x	x	13	x	x	x	x
COc1ccc(-n2c(=O)c3ccccc3n(CC(=O)c3ccccc3)c2=O)cc1OC	1	-4	-3	1	-5	1	x	x
CCCOC(=S)NC(=O)c1sc2ccccc2c1Cl	3	32*	2	34	1	0	38*	-3
OC[C@H]1O[C@@H](c2nc3ccc(-c4nc(-c5ccc(Br)cc5)no4)cc3[nH]2)C[C@@H]1O	x	29*	x	x	x	x	21	4
CC(C(O)c1ccccc1)N(C)C(=O)Cc1ccccc1 (centres undefined)	1	x	x	6	x	x	x	x
COc1ccccc1-c1c(-c2ccc(OCC(=O)NN)cc2O)n[nH]c1C(F)(F)F	-6	6	1	7	5	2	x	x
CCCCn1c(=O)[nH]c(=O)c2c1nc(Cn1ncc(Cl)c(Cl)c1=O)n2CCC	x	44*	-27	x	6	-1	43*	71*
CC1CC[C@@]2(O1)OC(CCO)CC(O)C2O (some centres undefined)	4	x	x	9	x	x	x	x
CCc1ccc(OC)c(S(=O)(=O)Nc2ccc(Cc3ccncc3)cc2)c1	14	42*	23	-1	17	-10	30*	8
Cc1nc(=S)c2ccccc2[nH]1	2	-1	0	7	-5	-4	x	x
O=c1[nH]c2cc3c(cc2cc1CN(CC1CCCO1)S(=O)(=O)c1ccccc1)OCCO3 (centres undefined)	-2	55*	7	6	7	3	14	-2
O=C1C=C(c2ccc3[nH]ccc3c2)CC(c2ccc(Cl)cc2)C1 (centres undefined)	-35	x	x	-10	x	x	x	x
Nc1ccc2ccc(NS(=O)(=O)N3CCCCC3)cc2c1	x	31*	x	x	x	x	12	9
O=C1C2C(C=Cc3ccccc3)N3C(=O)CN(Cc4ccccn4)C(=O)[C@@]3(Cc3ccccc3)C2C(=O)N1c1ccccc1 (some centres undefined)	-3	x	x	5	x	x	x	x
Cc1cccc(CS(=O)(=O)c2ncc(Cl)c(C(=O)NCc3ccccc3)n2)c1	59	26*	21	32	16	-1	5	46*
CN(Cc1ccccc1)C1(CNC(=O)CCC(F)(F)F)Cc2ccccc2C1	8	26*	-3	1	14	-4	15	0
Cc1ccc(C)c(C2NC(=O)c3ccccc3N2)c1 (centres undefined)	x	10	41	x	30	0	x	x
COc1ccccc1CNCC(=O)N1CC(=O)Nc2ccccc21	-2	0	8	4	9	-2	x	x
CCC1=C(OC(=O)N(CC)CC)N2C(=O)OC(=NCCc3c[nH]c4ccccc34)[C@]2(C)C2C1=CCC1C(=O)N(CC)C(=O)C12 (some centres undefined)	5	x	x	9	x	x	x	x
SMILES	ugtP null kill	PrPC TRFRET	BJeLR lethal	RN4220 kill	VHR inh abs	3CLpro inhibitor	PrPC TRFRET cf	LD9 cytotox
CN(C)c1nc(-c2ccccn2)nnc1-c1ccccc1	3	27*	82*	13	24	-2	36*	-1
O=C(CCl)N1c2ccccc2SCC1c1ccccc1 (centres undefined)	x	1	3	x	-8	3	x	x
CCCn1c(=O)c(C(=O)Nc2ncccc2O)c(O)c2ccccc21	4	0	-2	5	1	3	x	x
CC(C)(C)OC(=O)N1CCC(C(=O)NC(Cc2ccccc2)C(=O)O)CC1 (centres undefined)	5	x	x	2	x	x	x	x
CC1CN(C(C)CO)C(=O)c2cc(NC(=O)Cc3cn(C)c4ccccc34)ccc2OC1CN(C)C(=O)Nc1ccc2c(c1)OCO2 (centres undefined)	-2	x	x	2	x	x	x	x
CC[C@]12CCCN3CCc4c(n(c5ccccc45)[C@](O)(C(=O)OC)C1)C32 (some centres undefined)	4	x	x	12	x	x	x	x
N#CC1=C2SCN(Cc3ccccc3)CN2C(=O)CC1c1ccc2c(c1)OCO2 (centres undefined)	-1	1	-17	1	3	7	x	x
CO[C@H]([C@H](C)/C=C/N(C)C=O)[C@@H](C)C(=O)CC[C@H](C)[C@H](O)[C@H](C)[C@H]1OC(=O)/C=C/C(C)=C/C[C@H](O)C[C@@H]2C=CC[C@@H](C[C@H](OC)[C@@H](C)[C@@H](OC)C[C@@H](OC)[C@@H]1C)O2	x	48*	x	x	x	x	39*	26*
COc1ccc(CCN2CC(C(=O)N(C)CCOc3ccccc3)CCC2=O)cc1 (centres undefined)	11	-7	14	4	2	-3	x	x
CCOc1ccc(C(=O)Nc2ccc3[nH]ncc3c2)cc1	1	33*	6	1	23	5	7	1
CCc1ccc2nc3c(c(C(=O)O)c2c1)CCC3	0	-6	4	0	-8	0	x	x
O=C(COC(=O)c1ccccc1C(F)(F)F)NC(=O)NCc1ccco1	6	-5	x	6	x	x	x	x
CC1CN(C(=O)CCc2cc(C(C)(C)C)c(O)c(C(C)(C)C)c2)CC(C)O1 (centres undefined)	-8	26*	3	6	50	0	29*	18*
CCN(C(=O)COC(=O)c1ccccc1Nc1ccccc1)c1c(N)n(Cc2ccccc2)c(=O)[nH]c1=O	-8	33*	x	4	x	x	24	-3
OCCC1CC(O)C(O)[C@]2(CCCCO2)O1 (some centres undefined)	1	x	x	3	x	x	x	x
COc1ccc2c(c1)OCC1C2N2C(=O)CN(Cc3ccc(C)cc3)C(=O)[C@@]2(C)C1c1ccccc1 (some centres undefined)	-12	x	x	2	x	x	x	x
CNC(=O)c1nnsc1S(=O)(=O)c1ccc(Cl)cc1	12	25*	13	7	-8	1	-4	80*
Cc1cc(Br)c2nc3c(c(C(=O)O)c2c1)CCCCC3	7	117*	-6	4	22	2	132*	-4
COc1ccc(C=C2C(=O)c3ccccc3C2=O)cc1O	7	-4	-6	4	-17	1	x	x
